Compound activity as filed in PubChem.
The sample as a whole holds a higher share of hits than the screen did.
NTMT1 inhibitor = NTMT1 methyltransferase inhibition | actives 2.5% (n = 59,000) | Potency, µM (titrated, usually from 114 µM), hits mostly inhibitors | NTMT1 MTase-Glo SAH luminescence, purified enzyme | AID 1645870 | Q9BV86; further: nearly all actives have a fitted effect of over 65% in size
Target sequence (Q9BV86 whole entry, looked up): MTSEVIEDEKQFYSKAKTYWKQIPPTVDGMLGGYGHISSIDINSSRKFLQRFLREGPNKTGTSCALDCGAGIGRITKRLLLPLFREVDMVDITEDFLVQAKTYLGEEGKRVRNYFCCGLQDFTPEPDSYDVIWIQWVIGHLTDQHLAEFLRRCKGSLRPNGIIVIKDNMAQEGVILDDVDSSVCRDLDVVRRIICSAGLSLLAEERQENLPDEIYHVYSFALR
HTT-AS promoter = activators of huntingtin-antisense promoter activity; HEK293 HTT-AS promoter firefly luciferase reporter, 24 h; response scale: percent change from vehicle, -100% = no light; Potency, µM (top dose mostly 57.5 µM), most hits filed as activators; actives 0.24% (n = 48,000); AID 1508624; further: nearly all actives have a fitted effect of over 55% in size
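HEK293 cells carrying firefly luciferase reporters were seeded at 2,500 per well in Opti-MEM and cultured for 24 h. They were then treated with compounds at up to 57.5 uM final for 24 h at 37 degrees C before Dual-Glo luminescence readout.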
HTT prom inh = HTT promoter inhibition | HEK293 HTT promoter firefly luciferase reporter, 24 h | Potency, µM (titrated, usually from 57.5 µM), actives largely listed as inhibitors | actives 0.93% (n = 48,000) | AID 1508623; further: nearly all actives have a fitted effect of over 50% in size
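Quantitative HTS used concentration series of up to 57.5 uM final on HEK293 luciferase reporter cells, 24 h at 37 degrees C. Readout was Dual-Glo firefly luminescence.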
DYRK1A inh-1 = inhibitors of human DYRK1A kinase; shares compounds with NTMT1 inhibitor; recombinant DYRK1A, Kinase-Glo ATP depletion luminescence; Potency, µM (series often up to 76.9 µM), actives largely listed as inhibitors; actives 80% (n = 100); AID 2705
CLK4 RBC = inhibitors of human CLK4 kinase, SAR round 2. shares compounds with NTMT1 inhibitor. Potency, µM, actives largely listed as inhibitors. AID 504421. Reaction Biology kinase assay, 10 uM ATP. actives 100% (n = 65); calls by dose curve
DYRK1A inh-2 = blocks human DYRK1A kinase in radiometric assay; shares compounds with NTMT1 inhibitor; Reaction Biology kinase assay, 10 uM ATP; Potency, µM, hits mostly inhibitors; actives 90% (n = 65);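 active means compounds that showed inhibition of Dyrk1a and received a fitted potency; inactive means compounds that showed no inhibition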
CLK2 inh = blocks human CLK2 kinase in radiometric assay; shares compounds with NTMT1 inhibitor; Reaction Biology kinase assay, 10 uM ATP; Potency, µM, actives largely listed as inhibitors; actives 90% (n = 65);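 active means compound that inhibits Clk2 kinase in the dose series, with an IC50 potency reported; inactive means no inhibition seen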
CLK3 inh = CLK3 kinase inhibition. Potency, µM, actives largely listed as inhibitors. recombinant CLK3 kinase assay, 10 uM ATP. actives 40% (n = 65). shares compounds with NTMT1 inhibitor;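 active means compounds that inhibited Clk3 enough in the ten-dose series to give a half-maximal potency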
DYRK1B inh = DYRK1B kinase inhibition; shares compounds with NTMT1 inhibitor; Recombinant Dyrk1b kinase assay, 10 uM ATP; Potency, µM, hits mostly inhibitors; actives 80% (n = 65); AID 504429;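 active means compounds whose dose response shows an inhibitor phenotype against the kinase Dyrk1b; inactive means compounds showing no inhibitor phenotype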
CLK1 RBC = CLK1 kinase inhibition. actives 90% (n = 65). shares compounds with NTMT1 inhibitor. Potency, µM, most hits filed as inhibitors. AID 504430. recombinant Clk1 kinase assay, 10 uM ATP;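 active means compounds that block the splicing kinase Clk1 enough to give a fitted half-inhibition concentration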
Sfp PPTase inh = inhibits purified B. subtilis Sfp PPTase; shares compounds with NTMT1 inhibitor; purified Sfp PPTase enzyme activity, qHTS; Potency, µM (titrated, usually from 114 µM), usual class: inhibitors; actives 78% (n = 230); AID 540350
HM489 growth = reduces growth of B. subtilis HM489 strain. actives 50% (n = 220). B. subtilis HM489 (acpS-) growth, BacTiter-Glo, 5 h. shares compounds with NTMT1 inhibitor. Potency, µM (series often up to 114 µM), most hits filed as inhibitors. AID 540353
Sfp PPTase gel = Sfp PPTase inhibition, gel-based detection | actives 54% (n = 220) | purified Sfp PPTase, gel-based product detection | AID 540355 | Potency, µM (titrated, usually from 250 µM), usual class: inhibitors | shares compounds with NTMT1 inhibitor
Sfp inh SAR2 = Sfp phosphopantetheinyl transferase inhibition, SAR round 2; Potency, µM (highest dose often 57.1 µM), most hits filed as inhibitors; purified Sfp enzyme, PPTase activity, qHTS; shares compounds with NTMT1 inhibitor; actives 87% (n = 230)
HSD17B4 counter = inhibits human HSD17B4, off-target for HPGD inhibitors; shares compounds with NTMT1 inhibitor; purified HSD17B4, estradiol/NAD+, NADH fluorescence; Potency, µM (titrated, usually from 57.1 µM), usual class: inhibitors; actives 10% (n = 230); AID 743187
ALDH1A1 inh = ALDH1A1 (human) inhibition, HPGD counter-screen; shares compounds with NTMT1 inhibitor; recombinant ALDH1A1, NADH fluorescence, propionaldehyde/NAD+; Potency, µM (highest dose often 57.1 µM), hits mostly inhibitors; actives 93% (n = 230); AID 743195
A number is an active result; . = inactive; ? = inconclusive; / = not tested or not shown; ! = not confirmed by another sample; [ ] = dose if it differs, or a comment. Unless noted, the call rests on the fitted dose curve; in most records, active means well fitted curve in the direction sought with a large enough effect; inconclusive means small, poorly fitted or top-dose-only effect, or another doubt; inactive means no such curve, though single readings can be large; an effect the other way counts as inactive or inconclusive.

SMILES	NTMT1 inhibitor	HTT-AS promoter	HTT prom inh	others
CC(=O)O[C@H]1CC[C@]2(C)[C@H]3CC[C@]4(C)Oc5oc(C)cc(=O)c5C[C@H]4[C@]3(C)CC[C@H]2C1(C)C	.	/	/
Cc1ccnc(NC(=S)N2CCN(c3ccc(Cl)cc3Cl)CC2)c1	?	/	/	Sfp PPTase inh=1.9µM;HM489 growth=8.3µM;Sfp PPTase gel=13µM;Sfp inh SAR2=0.73µM;HSD17B4 counter=.;ALDH1A1 inh=5.4µM
COc1ccc2nc(N(Cc3cccnc3)C(=O)c3ccc4c(c3)OCCO4)sc2c1	.	.	.
COc1ccc(CNC(=O)C2CCN(c3nnc(-n4cccc4CNc4ccc(C)cc4)s3)CC2)c(OC)c1	.	.	?
O=S(=O)(Nc1nccs1)c1ccc(NCc2ccc(Cl)cc2O)cc1	.	/	/
Cc1cc(NCc2ccc(NC(=O)Cc3ccc(Cl)c(Cl)c3)cc2)no1	.	/	/
Cn1c(=O)nc2n(-c3ccc(Cl)c(Cl)c3)c3cc(Cl)ccc3cc-2c1=O	?	.	.
CC(C)n1nc(-c2cc3cc(O)ccc3[nH]2)c2c(N)ncnc21	79µM!	.	?
Cc1ccnc(NC(=S)NC2CN(c3cccc(C(F)(F)F)c3)C2)c1	.	/	/	Sfp PPTase inh=?;HM489 growth=37.3µM;Sfp PPTase gel=.;Sfp inh SAR2=?;HSD17B4 counter=.;ALDH1A1 inh=.
COc1ccc(C2Nc3cccc(OC)c3C(=O)N2Cc2ccco2)cc1COc1c(C)cc(NC(C)=O)cc1C (stereo not given)	.	/	/
C=C1C(OC2OC(CO)C(O)C(O)C2O)CC2C(C)(C)C(O)CCC2(C)C1CC/C(C)=C\COC(=O)CC(=O)O (stereo not given)	.[12.6 µM]	/	/
CN(Cc1ncc[nH]1)c1ncnc2ccc(-c3ccc4c(c3)OCO4)cc12	?	/	/	DYRK1A inh-1=0.73µM
Cc1cc(NS(=O)(=O)c2ccc(NC(=O)CCc3ccc(Cl)c(Cl)c3)cc2)no1	.	/	/
CC(=O)c1cc2c(o1)C(=O)c1ccccc1C2=O	.	/	/
